Experimental data reported in the supplement of paper PMC10849652.
Of roughly 8,800 targets only a part is listed; those with a hit were picked by preference. About 0.5% of all pairs of compound and target were hits.

These targets were tested with O=C(O)c1ccc2c(c1)nc(Nc1cccc(Cl)c1)c1ccncc12 [silmitasertib] (assay: log2 fold change, soluble protein after heating vs DMSO (PISA); higher = thermal stabilisation; K562 lysate, 10 uM; active = over 0.2 and 3.5 SD of the protein, either way, in both replicates (recomputed)).
Procedure, shortened: (§1)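 Soluble protein was defined as the supernatant remaining after 21,000xg for 90 min, following pooling of heated aliquots and adjustment to 0.5% NP-40 at 4°C. Before that, crude K562 extract at 1 mg/mL protein in PBS pH 7.4 with 1 mM MgCl2 was treated with 10 μM compound for 30 min and heated for 3 min across 48°C-58°C. Quantification used TMTpro 16plex LC-MS/MS with channel sums equalised, and values are log-two fold changes in thermal stability relative to solvent controls from duplicates.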

Chain of UniProt P98196 (P98196 whole entry, looked up): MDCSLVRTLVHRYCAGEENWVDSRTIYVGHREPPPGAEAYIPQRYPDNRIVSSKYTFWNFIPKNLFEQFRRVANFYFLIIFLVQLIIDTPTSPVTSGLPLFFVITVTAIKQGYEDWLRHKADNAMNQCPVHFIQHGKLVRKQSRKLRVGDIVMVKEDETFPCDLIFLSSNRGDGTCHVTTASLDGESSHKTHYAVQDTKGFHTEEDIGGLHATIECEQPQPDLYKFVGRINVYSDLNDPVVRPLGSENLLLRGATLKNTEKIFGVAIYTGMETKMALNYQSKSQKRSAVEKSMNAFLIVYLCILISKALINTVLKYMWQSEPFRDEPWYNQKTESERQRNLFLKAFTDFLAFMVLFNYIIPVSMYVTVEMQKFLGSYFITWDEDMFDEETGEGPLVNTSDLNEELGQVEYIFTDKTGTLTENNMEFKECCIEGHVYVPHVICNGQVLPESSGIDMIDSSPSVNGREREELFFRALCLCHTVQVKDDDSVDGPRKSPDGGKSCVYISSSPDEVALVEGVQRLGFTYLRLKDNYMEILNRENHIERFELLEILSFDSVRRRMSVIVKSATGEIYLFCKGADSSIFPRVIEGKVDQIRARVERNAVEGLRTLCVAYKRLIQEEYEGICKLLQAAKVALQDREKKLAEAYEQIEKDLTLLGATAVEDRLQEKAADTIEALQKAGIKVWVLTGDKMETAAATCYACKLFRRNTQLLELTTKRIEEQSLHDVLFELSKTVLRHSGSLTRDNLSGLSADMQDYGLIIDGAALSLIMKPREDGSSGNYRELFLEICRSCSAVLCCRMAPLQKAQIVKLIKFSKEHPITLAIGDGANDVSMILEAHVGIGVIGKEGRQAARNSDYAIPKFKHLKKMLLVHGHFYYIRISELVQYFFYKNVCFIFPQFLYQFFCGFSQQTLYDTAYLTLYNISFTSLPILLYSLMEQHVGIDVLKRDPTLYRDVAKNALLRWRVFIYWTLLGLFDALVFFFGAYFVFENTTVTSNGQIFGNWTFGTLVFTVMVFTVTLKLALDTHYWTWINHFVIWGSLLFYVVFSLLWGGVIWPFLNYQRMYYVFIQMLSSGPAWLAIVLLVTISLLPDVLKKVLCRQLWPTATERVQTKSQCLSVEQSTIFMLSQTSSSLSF
Chain of UniProt O00311 (O00311 whole entry, looked up): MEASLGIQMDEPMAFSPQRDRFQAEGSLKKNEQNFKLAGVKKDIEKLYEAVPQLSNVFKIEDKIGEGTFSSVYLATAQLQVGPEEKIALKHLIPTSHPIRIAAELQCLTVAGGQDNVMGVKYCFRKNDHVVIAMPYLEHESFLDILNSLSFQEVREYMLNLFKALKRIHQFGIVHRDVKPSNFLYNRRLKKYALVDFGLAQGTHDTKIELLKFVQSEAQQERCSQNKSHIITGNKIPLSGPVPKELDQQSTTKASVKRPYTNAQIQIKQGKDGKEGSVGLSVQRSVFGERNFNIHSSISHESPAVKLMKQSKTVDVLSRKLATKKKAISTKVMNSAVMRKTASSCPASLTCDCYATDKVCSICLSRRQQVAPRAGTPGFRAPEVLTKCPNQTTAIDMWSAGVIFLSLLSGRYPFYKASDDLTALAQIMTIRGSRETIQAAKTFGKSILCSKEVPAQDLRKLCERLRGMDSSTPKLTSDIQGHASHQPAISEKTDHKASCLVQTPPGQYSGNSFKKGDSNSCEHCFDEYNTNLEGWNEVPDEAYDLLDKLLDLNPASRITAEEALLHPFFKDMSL
Chain of UniProt P01024 (P01024 whole entry, looked up): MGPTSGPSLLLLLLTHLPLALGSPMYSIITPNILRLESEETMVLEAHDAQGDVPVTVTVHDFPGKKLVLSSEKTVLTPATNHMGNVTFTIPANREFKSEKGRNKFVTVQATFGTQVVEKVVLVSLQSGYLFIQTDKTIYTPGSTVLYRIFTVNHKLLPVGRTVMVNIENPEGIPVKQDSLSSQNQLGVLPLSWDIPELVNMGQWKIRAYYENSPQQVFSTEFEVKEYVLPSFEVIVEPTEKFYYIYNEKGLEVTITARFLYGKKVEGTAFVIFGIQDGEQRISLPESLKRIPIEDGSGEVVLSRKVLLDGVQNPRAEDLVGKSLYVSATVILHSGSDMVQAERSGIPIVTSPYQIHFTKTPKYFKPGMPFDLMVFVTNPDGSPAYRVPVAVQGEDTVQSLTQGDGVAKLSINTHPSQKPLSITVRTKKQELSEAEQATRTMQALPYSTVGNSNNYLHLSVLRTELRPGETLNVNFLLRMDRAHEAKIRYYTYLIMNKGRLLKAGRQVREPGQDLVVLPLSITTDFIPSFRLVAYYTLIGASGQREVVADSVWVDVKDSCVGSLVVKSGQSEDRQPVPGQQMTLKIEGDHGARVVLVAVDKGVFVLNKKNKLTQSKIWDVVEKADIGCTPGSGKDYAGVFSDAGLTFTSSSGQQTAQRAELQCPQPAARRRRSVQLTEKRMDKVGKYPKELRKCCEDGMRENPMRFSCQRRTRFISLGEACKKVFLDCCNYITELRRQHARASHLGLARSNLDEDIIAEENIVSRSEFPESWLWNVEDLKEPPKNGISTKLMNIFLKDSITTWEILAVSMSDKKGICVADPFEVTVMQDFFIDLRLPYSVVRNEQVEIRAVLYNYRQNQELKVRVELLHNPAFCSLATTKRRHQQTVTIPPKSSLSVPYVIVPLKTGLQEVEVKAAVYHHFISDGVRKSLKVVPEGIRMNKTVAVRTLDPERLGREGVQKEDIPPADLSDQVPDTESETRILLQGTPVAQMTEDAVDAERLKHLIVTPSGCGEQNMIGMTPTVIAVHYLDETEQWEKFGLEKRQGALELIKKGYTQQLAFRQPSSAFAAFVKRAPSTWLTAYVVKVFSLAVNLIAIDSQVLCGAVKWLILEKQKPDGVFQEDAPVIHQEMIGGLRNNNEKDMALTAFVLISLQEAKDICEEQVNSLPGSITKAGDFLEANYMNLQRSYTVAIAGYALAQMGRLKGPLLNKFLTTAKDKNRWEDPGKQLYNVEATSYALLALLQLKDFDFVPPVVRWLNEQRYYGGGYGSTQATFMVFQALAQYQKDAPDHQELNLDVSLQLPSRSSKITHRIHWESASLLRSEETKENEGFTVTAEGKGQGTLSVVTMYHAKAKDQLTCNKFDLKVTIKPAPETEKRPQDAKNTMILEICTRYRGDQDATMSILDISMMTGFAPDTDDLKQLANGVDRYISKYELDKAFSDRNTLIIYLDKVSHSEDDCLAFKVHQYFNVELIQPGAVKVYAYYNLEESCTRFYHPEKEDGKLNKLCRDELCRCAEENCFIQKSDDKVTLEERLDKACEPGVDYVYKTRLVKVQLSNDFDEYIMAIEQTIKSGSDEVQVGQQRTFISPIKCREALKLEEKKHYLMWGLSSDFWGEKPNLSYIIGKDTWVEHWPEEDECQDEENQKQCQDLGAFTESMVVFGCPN
Chain of UniProt Q8N5S9 (Q8N5S9 whole entry, looked up): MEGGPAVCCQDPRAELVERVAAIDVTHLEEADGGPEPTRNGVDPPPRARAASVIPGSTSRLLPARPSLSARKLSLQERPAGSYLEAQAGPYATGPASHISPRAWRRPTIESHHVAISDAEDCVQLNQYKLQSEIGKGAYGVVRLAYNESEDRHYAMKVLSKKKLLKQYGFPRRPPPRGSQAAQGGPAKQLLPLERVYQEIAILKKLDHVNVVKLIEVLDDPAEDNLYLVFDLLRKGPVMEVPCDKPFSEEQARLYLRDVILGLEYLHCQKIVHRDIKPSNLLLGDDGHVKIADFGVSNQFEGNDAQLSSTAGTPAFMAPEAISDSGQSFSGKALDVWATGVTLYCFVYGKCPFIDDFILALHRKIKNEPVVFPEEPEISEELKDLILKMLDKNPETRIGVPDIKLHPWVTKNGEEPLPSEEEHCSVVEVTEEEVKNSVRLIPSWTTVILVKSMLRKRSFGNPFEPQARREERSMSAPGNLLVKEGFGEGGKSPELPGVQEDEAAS
Chain of UniProt P55212 (P55212 whole entry, looked up): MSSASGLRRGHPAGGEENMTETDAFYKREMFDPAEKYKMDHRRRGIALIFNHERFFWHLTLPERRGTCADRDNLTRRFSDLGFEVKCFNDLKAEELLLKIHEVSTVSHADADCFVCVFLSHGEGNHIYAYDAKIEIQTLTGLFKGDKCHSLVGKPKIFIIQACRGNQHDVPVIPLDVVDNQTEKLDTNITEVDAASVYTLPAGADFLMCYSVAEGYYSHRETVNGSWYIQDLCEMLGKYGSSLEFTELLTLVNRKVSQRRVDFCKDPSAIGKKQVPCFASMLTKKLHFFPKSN
Chain of UniProt Q5BKX5 (Q5BKX5 whole entry, looked up): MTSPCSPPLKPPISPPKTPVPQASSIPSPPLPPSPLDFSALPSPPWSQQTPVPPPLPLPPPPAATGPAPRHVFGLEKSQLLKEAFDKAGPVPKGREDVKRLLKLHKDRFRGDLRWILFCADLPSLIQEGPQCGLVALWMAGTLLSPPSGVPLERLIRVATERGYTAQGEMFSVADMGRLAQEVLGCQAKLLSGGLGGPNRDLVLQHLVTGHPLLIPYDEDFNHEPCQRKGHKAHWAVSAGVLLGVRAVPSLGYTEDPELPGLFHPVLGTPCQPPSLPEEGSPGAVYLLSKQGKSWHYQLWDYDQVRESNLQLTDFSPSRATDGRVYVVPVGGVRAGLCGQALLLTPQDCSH
Chain of UniProt Q86WR0 (Q86WR0 whole entry, looked up): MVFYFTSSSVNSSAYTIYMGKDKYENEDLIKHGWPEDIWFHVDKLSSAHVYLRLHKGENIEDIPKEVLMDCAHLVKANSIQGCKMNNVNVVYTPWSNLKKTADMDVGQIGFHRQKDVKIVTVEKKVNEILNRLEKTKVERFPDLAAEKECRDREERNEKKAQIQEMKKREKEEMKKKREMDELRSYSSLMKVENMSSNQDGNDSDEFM
Chain of UniProt P49918 (P49918 whole entry, looked up): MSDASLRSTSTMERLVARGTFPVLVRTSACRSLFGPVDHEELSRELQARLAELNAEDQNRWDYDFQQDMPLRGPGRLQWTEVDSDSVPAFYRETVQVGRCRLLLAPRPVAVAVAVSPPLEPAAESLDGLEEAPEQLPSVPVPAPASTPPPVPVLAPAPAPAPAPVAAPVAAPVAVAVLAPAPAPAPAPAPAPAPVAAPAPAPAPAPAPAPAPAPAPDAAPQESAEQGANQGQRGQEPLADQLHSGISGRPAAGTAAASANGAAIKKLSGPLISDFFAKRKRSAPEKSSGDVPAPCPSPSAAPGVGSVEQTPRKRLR

log2 fold change, active:
CDK17 isoform 2 (UniProt Q00537) 0.565

log2 fold change, inactive:
ATAD3B (UniProt Q5T9A4) 0.015, BBS7 (UniProt Q8IWZ6) 0.133, CEP120 (UniProt Q8N960) -0.075, AUH (UniProt Q13825) 0.017, CAMKK1 isoform 2 (UniProt Q8N5S9) 0.072, C3 (UniProt P01024) 0.008, CCNA2 (UniProt P20248) -0.06, CDKN1C (UniProt P49918) -0.029, CCNB2 (UniProt O95067) -0.079, BLOC1S6 (UniProt Q9UL45) 0.004, CASP6 (UniProt P55212) 0.045, CEP152 (UniProt O94986) 0.039, AVEN (UniProt Q9NQS1) -0.009, BLM (UniProt P54132) 0.044, CCP110 (UniProt O43303) -0.131, CDC42EP4 (UniProt Q9H3Q1) -0.074, CARHSP1 (UniProt Q9Y2V2) -0.006, BNIP1 (UniProt Q12981) 0.066, CBR1 (UniProt P16152) -0.024, ATG10 (UniProt Q9H0Y0) 0.049, C18orf25 (UniProt Q96B23) -0.147, CDK5RAP2 (UniProt Q96SN8) 0, BRD4 (UniProt O60885) -0.011, CAMK2B (UniProt Q13554) -0.017, CHAF1A (UniProt Q13111) -0.004, ATP11A (UniProt P98196) 0.106, C19orf54 (UniProt Q5BKX5) -0.004, BCKDHB (UniProt P21953) 0.076, CDK5RAP3 isoform 4 (UniProt Q96JB5) 0.068, CDK2 (UniProt P24941) 0.248, CDC7 (UniProt O00311) -0.077, CCDC25 (UniProt Q86WR0) -0.032, ATG4B (UniProt Q9Y4P1) 0.043, CEBPZOS (UniProt A8MTT3) -0.004, CDK9 isoform 2 (UniProt P50750) 0.164, CHD5 (UniProt Q8TDI0) 0.007, AURKA (UniProt O14965) 0.135

What follows are targets tested with O=C1NC(=O)C(c2cnc3ccccn23)=C1c1cn2c3c(cc(F)cc13)CN(C(=O)N1CCCCC1)CC2 in the same assay as above.
Procedure, shortened: as §1

log2 fold change, inactive:
ATAD3B (UniProt Q5T9A4) -0.057, BBS7 (UniProt Q8IWZ6) -0.015, CEP120 (UniProt Q8N960) 0.135, AUH (UniProt Q13825) -0.063, CAMKK1 isoform 2 (UniProt Q8N5S9) -0.007, C3 (UniProt P01024) 0.062, CCNA2 (UniProt P20248) -0.026, CDKN1C (UniProt P49918) 0.134, CCNB2 (UniProt O95067) -0.08, BLOC1S6 (UniProt Q9UL45) 0.011, CASP6 (UniProt P55212) -0.018, CEP152 (UniProt O94986) 0.089, AVEN (UniProt Q9NQS1) 0.092, BLM (UniProt P54132) 0.003, CCP110 (UniProt O43303) -0.124, CDC42EP4 (UniProt Q9H3Q1) 0.021, CARHSP1 (UniProt Q9Y2V2) 0.056, BNIP1 (UniProt Q12981) -0.026, CBR1 (UniProt P16152) 0.033, ATG10 (UniProt Q9H0Y0) -0.023, C18orf25 (UniProt Q96B23) -0.034, CDK5RAP2 (UniProt Q96SN8) 0.026, BRD4 (UniProt O60885) -0.02, CAMK2B (UniProt Q13554) 0.056, CHAF1A (UniProt Q13111) 0.004, ATP11A (UniProt P98196) 0.009, C19orf54 (UniProt Q5BKX5) -0.006, BCKDHB (UniProt P21953) 0.072, CDK5RAP3 isoform 4 (UniProt Q96JB5) 0, CDK2 (UniProt P24941) 0.202, CDK17 isoform 2 (UniProt Q00537) 0.103, CDC7 (UniProt O00311) -0.01, CCDC25 (UniProt Q86WR0) -0.011, ATG4B (UniProt Q9Y4P1) -0.014, CEBPZOS (UniProt A8MTT3) -0.025, CDK9 isoform 2 (UniProt P50750) 0.402, CHD5 (UniProt Q8TDI0) 0.042, AURKA (UniProt O14965) 0.1
